As usually defined, the AC50 is the concentration giving half of the maximal activity seen.

From PubChem BioAssay AID1851 (National Center for Advancing Translational Sciences (NCATS), 2009) come the findings set out here.

Screen size: about 16,000 compounds; about 4,000 (25%) were called active. Another 26% or so got no clear call; they are omitted. The list is a sample of the results. Unmarked numbers belong to inactive results. Calls come from the whole dose curve; as a rule, active = well fitted curve in the direction sought with a large enough effect; inconclusive = small, poorly fitted or top-dose-only effect, or effect the other way; inactive = no such curve, though single readings can be large or run the other way.
% is set by controls: 0 for no effect and ±100 for the full control effect.

The target in this assay is Cytochrome P450 2C9 (Homo sapiens) (UniProt P11712). The assay can be described thus: Cytochrome panel assay with activity outcomes. The conditions noted are these: recombinant CYP, pro-luciferin dealkylation, luminescence, p450-cyp2c9; series mostly up to 57.1 µM; activity, negative = inhibition: at the top concentration.
Cytochrome P450 2C9 (Homo sapiens), sequence (P11712 whole entry, looked up): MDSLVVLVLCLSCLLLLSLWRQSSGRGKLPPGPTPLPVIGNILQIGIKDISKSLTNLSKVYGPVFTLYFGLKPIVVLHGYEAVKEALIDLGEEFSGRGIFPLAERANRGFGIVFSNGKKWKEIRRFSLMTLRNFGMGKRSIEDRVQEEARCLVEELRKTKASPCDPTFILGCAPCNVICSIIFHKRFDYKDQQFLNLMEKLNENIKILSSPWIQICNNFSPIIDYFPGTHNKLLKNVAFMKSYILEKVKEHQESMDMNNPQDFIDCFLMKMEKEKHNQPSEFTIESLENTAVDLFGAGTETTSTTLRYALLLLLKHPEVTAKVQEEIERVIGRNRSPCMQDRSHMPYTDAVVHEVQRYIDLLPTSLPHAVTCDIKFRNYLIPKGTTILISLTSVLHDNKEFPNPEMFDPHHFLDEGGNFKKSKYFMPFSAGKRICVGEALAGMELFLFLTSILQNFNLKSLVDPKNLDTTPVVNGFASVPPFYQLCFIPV
As for `CO[C@@H]1COC(=O)CC=C[C@@H](C)[C@@H]2C=C[C@H](O)[C@@H](COC(=O)C/C=C\[C@H]1C)O2`, the activity, negative = inhibition is 10.7% [at 11.4 µM].

In the case of `O=C(O)C1CCN(c2ncnc3ccc(-c4ccccc4C(F)(F)F)cc23)CC1`, the “activity, negative = inhibition” value was 4.43% [at 2.29 µM].

As for `Cc1c(NC(=O)C(C)N2C(=O)c3ccccc3C2=O)c(=O)n(-c2ccccc2)n1C` (stereo not drawn), the “activity, negative = inhibition” value was 0.282%.

As to `CCOc1ccc(-n2c(=O)[nH]cc(C(=O)N3CCCc4ccccc43)c2=O)cc1`, the AC50 is 12.6 µM (active).

For the compound `CN(C)/C(CN1CCOCC1)=C1\N=C(c2ccccc2)OC1=O`, the AC50 is 17.8 µM (active).

On to `O=S(=O)(c1ccccc1)N1CCC2(CCN(Cc3ccccc3)CC2)CC1`, for which the “activity, negative = inhibition” value was 0.608%.

As to `COCCn1c(=O)c(-c2ccccc2)nc2cnc(Oc3cccc(Cl)c3)nc21`, the AC50 is 0.501 µM (active).

Take `O=C(OCc1ccc(Cl)cc1Cl)c1cccnc1Cl`: the AC50 is 17.8 µM (active).

On to `COc1ccccc1CN1CCCC2(CCN(C(=O)c3c(C)noc3C)CC2)C1`, for which the “activity, negative = inhibition” value was 4.46%.

As to `O=C(NNc1nc2ccccc2s1)C1CC1`, the “activity, negative = inhibition” value is -21.8%.

Turning to `COc1ccccc1-c1ccc2ncnc(NCc3ccccc3)c2c1`, the half-maximal activity concentration (AC50) was 0.501 µM (active).

With `COc1cccc([C@@H]2Oc3ccc(OC)cc3/C(=N/OC[C@@H](C)[C@H](OCc3ccccc3)C(C)C)[C@@H]2O)c1`, the AC50 was 3.98 µM (active).

With `Nc1c2c(=O)oc(-c3ccccc3)cc2nn1-c1ccccc1`, the AC50 is 10 µM (active).

Regarding `Fc1cccc(F)c1C(Nc1nncs1)Nc1nncs1`, the “activity, negative = inhibition” value is -6.71% [at 11.4 µM].

Consider `CCOc1c2ccc(C(=O)NCc3ccc4c(c3)OCO4)cc2nn1CC`, for which the AC50 is 14.1 µM (active).

For `COc1ccc2c(c1)N(CC[C@H]1CCCCN1C)c1ccccc1S2`, the activity, negative = inhibition was -3.81% [at 11.4 µM].

For the compound `Oc1ccc(Cc2cc(Cl)cc(Cl)c2O)cc1Cl`, the AC50 was 0.2 µM (active).

As for `O=C(c1cc(C(F)(F)F)cc(C(F)(F)F)c1)N1CCC2(CC1)CN(c1ccccn1)C2`, the “activity, negative = inhibition” value was -21.7%.

Consider `CCOc1ccc(-c2cc(CCCC(=O)NCCc3ccc(OC)c(OC)c3OC)no2)cc1`, for which the AC50 was 1 µM (active).

Turning to `Cn1c(=O)c2[nH]c(CCCCC(=O)O)nc2n(C)c1=O`, the activity, negative = inhibition was -3.07% [at 11.4 µM].

`Cc1cc(C)c(NC(=O)C[C@H](CC(=O)O)c2cccc3ccccc23)c(C(=O)N2CCC3(CCCC3)CC2)c1`: the “activity, negative = inhibition” value was -2.73%.

Turning to `O=C(COc1ccc(/C=N/NC(=O)c2ccccc2)cc1)Nc1ccc([N+](=O)[O-])cc1`, the “activity, negative = inhibition” value was -5.73%.

Consider `CC1(C)CC(=O)C(CCC(=O)c2ccccc2)C(C)(C)N1` (stereo not drawn), for which the “activity, negative = inhibition” value is -16.3%.

As for `c1cc(-c2sc(-c3ccncc3)c(-c3ccncc3)c2-c2ccncc2)ccn1`, the AC50 was 2 µM (active).

In the case of `COc1ccc(-n2c(=O)c(-c3ccccc3)nc3cnc(N4CCOCC4)nc32)cc1`, the “activity, negative = inhibition” value was -1.43%.

Consider `CCOC(=O)c1cccc(C(=O)OCC)n1`, for which the “activity, negative = inhibition” value was -2.66%.

For the compound `COCCNC(=O)C(c1ccc(C)o1)N(CC1CCCO1)C(=O)Cn1nnc2ccccc21` (stereo not drawn), the “activity, negative = inhibition” value was -0.853%.

Turning to `CN(C)C(=O)c1ccc(-c2cncnc2NCCN2CCOCC2)cc1`, the activity, negative = inhibition is 0.0156% [at 2.29 µM].
